What all share (test): DAPPL (digital affinity profiling via proximity ligation, sequencing); 10 mM Tris-HCl pH 7.5, 50 mM NaCl, 1 mM DTT, 4% glycerol, room temperature, 30 min; GST-TFs on glutathione beads, 16-mer random dsDNA library, 0.1% formaldehyde crosslink after washing; high values mean tight binding
Holding throughout (conditions): protein: recombinant; tags: N-terminal GST; dsDNA, one strand shown

The target in one assay is T1, FLI1 (Homo sapiens, UniProt Q01543 1-452).
T1 sequence: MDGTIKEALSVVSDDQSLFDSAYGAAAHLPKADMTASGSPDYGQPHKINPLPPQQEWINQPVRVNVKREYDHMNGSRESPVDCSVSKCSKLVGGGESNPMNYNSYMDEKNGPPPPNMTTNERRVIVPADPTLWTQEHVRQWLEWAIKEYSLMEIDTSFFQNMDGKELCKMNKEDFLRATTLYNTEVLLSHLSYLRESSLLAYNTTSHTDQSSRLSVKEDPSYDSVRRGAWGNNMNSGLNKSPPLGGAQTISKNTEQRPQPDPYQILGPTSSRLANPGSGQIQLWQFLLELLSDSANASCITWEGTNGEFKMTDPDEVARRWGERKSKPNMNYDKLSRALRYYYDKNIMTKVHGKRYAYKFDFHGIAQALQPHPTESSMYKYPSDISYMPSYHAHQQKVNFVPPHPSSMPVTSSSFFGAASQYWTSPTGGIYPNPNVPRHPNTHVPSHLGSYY
The procedure, abridged: (§1)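 GST fusions of human transcription factors were expressed in yeast and captured with glutathione beads. Once given DNA barcodes and pooled alongside a tag-only sample, they were incubated for 30 min at room temperature with 200 nmole of a random double-stranded 16-mer DNA library in Tris/NaCl/DTT/glycerol buffer, then washed, crosslinked (0.1% formaldehyde), proximity-ligated, PCR-amplified and sequenced on an Illumina NextSeq500. The binding signal of each hexamer is its read frequency for a factor divided by its frequency for the tag-only sample.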

For the next assay, the target named is T2, ELK1 (Homo sapiens, UniProt P19419 1-428).
T2 sequence: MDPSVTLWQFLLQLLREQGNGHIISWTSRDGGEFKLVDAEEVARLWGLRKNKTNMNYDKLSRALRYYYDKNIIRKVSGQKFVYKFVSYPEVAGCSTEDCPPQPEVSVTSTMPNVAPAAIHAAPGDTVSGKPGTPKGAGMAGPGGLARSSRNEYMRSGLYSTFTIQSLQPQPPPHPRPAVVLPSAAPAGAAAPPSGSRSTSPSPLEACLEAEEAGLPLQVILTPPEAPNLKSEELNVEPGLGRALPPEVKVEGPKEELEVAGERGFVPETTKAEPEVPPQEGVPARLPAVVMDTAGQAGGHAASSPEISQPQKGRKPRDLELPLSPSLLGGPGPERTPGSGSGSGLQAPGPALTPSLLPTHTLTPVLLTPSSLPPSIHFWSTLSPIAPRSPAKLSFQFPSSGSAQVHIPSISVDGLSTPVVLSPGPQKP
The procedure, abridged: as §1

For the next assay, the target named is T3, GABPA (Homo sapiens, UniProt Q06546 1-454).
T3 sequence: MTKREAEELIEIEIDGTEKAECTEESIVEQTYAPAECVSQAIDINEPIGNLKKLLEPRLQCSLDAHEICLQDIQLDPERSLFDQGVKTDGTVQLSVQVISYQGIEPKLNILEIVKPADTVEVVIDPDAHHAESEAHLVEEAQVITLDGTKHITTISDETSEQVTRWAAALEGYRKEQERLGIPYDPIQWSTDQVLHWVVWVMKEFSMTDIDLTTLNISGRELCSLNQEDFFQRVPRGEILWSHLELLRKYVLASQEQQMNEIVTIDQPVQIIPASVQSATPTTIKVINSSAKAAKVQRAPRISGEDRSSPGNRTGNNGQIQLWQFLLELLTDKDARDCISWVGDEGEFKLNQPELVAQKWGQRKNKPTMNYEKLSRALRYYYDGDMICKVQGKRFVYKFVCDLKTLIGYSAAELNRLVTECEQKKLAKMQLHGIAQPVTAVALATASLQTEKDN
In outline: as §1

A further assay has as its target T4, ERG (Homo sapiens, UniProt P11308 1-479).
T4 sequence: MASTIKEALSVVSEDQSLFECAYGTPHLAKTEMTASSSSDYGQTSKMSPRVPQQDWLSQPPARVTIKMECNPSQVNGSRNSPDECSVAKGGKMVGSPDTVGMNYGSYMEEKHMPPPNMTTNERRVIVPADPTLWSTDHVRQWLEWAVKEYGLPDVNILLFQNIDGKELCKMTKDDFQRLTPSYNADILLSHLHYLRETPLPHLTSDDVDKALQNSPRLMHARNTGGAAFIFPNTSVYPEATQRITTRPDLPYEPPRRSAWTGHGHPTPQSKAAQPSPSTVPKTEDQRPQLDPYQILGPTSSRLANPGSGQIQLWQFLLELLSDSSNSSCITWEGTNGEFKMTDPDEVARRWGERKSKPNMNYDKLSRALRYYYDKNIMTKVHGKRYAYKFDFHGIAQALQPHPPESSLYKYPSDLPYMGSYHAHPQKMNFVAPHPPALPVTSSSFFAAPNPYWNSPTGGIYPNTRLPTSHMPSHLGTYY
The procedure, abridged: as §1

In the next assay the target is ELF1 (Homo sapiens, UniProt P32519 1-619). In outline: as §1
For a further assay, the target named is T5, EHF (Homo sapiens, UniProt Q9NZC4 1-300).
T5 sequence: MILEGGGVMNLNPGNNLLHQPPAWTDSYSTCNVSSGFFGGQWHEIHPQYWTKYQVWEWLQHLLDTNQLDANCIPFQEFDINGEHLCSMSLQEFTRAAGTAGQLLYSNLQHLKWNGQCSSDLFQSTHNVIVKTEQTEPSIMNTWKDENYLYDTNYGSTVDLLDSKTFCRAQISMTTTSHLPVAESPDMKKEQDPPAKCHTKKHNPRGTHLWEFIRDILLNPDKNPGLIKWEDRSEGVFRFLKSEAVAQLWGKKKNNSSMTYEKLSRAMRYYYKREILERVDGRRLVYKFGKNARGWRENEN
In outline:
as §1

Another assay addresses SPI1 (Homo sapiens, UniProt P17947 1-270). In outline:
as §1

The target of another assay is SPIB (Homo sapiens, UniProt Q01892 1-262). The procedure, abridged:
as §1

In another assay the target is T6, ELK3 (Homo sapiens, UniProt P41970 1-407).
T6 sequence: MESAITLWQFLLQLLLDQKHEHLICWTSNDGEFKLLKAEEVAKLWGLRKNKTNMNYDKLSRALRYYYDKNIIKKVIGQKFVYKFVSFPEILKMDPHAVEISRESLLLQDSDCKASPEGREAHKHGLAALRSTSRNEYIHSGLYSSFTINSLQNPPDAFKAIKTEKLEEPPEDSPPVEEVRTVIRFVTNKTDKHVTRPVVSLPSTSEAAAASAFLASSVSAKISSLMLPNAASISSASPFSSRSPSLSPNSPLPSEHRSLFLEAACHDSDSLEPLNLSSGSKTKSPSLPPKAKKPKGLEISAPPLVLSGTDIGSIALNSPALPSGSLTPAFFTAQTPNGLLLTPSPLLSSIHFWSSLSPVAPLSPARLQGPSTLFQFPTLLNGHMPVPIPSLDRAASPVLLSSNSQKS
The procedure, abridged:
as §1

In another assay the target is T7, FEV (Homo sapiens, UniProt Q99581 1-238).
T7 sequence: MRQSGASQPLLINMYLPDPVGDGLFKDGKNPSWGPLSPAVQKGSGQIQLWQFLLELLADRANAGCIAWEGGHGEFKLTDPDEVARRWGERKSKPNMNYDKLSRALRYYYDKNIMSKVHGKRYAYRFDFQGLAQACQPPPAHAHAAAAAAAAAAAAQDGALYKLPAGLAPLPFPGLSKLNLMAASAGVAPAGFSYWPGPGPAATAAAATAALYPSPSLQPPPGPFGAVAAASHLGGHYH
The procedure, abridged:
as §1

The target of another assay is ETV5 (Homo sapiens, UniProt P41161 1-510). In outline: as §1
For another assay, the target named is T8, SPIC (Homo sapiens, UniProt Q8N5J4 1-248).
T8 sequence: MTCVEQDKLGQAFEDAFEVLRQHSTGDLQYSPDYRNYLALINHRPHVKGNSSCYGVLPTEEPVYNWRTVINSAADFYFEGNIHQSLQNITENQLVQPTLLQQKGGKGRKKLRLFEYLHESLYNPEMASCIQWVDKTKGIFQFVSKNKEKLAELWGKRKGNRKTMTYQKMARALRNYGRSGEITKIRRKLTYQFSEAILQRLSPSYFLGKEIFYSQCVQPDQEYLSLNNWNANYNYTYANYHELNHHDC
The procedure, abridged:
as §1

The target of a further assay is ELF4 (Homo sapiens, UniProt Q99607 1-663). In outline: as §1
Another assay deals with T9, ELK4 (Homo sapiens, UniProt P28324-2 1-405).
T9 sequence: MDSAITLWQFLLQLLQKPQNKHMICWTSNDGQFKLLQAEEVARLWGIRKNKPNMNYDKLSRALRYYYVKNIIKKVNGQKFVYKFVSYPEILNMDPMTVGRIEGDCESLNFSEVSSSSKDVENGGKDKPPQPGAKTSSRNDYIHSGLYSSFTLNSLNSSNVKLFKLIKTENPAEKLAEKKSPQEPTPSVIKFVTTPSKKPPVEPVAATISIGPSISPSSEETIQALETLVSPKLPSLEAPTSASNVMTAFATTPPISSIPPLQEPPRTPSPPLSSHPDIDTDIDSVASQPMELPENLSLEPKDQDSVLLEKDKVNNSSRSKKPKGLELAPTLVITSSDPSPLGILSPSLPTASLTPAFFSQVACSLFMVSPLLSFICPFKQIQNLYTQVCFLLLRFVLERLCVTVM
The procedure, abridged:
as §1

For another assay, the target named is T10, ETV2 (Homo sapiens, UniProt O00321 1-342).
T10 sequence: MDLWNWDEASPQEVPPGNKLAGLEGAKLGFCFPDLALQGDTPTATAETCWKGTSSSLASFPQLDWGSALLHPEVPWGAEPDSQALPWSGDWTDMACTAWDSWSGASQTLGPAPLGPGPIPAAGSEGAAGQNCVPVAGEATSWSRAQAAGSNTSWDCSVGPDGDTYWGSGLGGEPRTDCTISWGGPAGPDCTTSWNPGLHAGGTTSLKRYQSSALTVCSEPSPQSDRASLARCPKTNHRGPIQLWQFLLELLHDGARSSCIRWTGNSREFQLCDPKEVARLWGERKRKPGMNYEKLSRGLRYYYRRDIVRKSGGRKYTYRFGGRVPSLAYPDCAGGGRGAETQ
The procedure, abridged: as §1

A further assay addresses T11, ELF3 (Homo sapiens, UniProt P78545 1-371).
T11 sequence: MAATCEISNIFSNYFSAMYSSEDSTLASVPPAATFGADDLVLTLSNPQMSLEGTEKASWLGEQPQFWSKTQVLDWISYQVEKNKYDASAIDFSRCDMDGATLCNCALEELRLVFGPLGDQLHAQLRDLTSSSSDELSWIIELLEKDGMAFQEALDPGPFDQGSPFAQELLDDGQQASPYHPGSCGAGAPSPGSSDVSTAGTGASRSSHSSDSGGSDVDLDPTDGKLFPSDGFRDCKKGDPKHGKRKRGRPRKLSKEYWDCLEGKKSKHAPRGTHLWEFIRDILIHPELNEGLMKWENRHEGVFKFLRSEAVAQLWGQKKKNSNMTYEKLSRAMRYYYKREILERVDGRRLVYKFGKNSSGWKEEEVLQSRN
The procedure, abridged: as §1

Another assay deals with ETV1 (Homo sapiens, UniProt P50549 1-477). In outline: as §1

Consider one sequence from article PMC7862700, “An all-to-all approach to the identification of sequence-specific readers for epigenetic DNA modifications on cytosine”.

Chain of ETV1 (P50549 whole entry): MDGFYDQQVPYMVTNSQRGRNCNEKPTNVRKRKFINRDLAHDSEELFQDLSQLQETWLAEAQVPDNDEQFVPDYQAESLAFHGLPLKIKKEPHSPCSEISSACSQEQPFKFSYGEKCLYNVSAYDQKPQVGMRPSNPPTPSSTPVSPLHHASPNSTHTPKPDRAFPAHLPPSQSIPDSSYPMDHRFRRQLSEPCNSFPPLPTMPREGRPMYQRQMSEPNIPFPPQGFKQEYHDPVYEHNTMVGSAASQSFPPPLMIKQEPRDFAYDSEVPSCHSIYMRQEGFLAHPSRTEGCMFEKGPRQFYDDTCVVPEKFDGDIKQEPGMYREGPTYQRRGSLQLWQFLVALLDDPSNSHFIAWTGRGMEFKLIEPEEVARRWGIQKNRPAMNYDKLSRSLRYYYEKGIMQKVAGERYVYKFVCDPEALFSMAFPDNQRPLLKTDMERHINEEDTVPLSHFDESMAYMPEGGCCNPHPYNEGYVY
Chain of ETV5 (P41161 whole entry): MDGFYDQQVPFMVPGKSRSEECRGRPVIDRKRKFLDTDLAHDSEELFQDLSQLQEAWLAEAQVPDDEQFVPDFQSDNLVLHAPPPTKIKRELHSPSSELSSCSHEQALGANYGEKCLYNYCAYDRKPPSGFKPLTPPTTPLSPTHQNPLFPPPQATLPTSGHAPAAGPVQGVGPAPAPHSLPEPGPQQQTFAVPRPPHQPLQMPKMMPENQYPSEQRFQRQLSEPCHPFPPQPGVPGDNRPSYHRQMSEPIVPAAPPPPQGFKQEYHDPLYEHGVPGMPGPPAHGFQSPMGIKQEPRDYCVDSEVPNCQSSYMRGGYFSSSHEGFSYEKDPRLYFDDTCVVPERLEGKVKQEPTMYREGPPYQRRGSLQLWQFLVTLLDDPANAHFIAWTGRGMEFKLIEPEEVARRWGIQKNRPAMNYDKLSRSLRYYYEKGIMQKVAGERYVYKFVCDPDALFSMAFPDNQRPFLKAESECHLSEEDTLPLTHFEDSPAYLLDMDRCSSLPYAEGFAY
Chain of ELF1 (P32519 whole entry): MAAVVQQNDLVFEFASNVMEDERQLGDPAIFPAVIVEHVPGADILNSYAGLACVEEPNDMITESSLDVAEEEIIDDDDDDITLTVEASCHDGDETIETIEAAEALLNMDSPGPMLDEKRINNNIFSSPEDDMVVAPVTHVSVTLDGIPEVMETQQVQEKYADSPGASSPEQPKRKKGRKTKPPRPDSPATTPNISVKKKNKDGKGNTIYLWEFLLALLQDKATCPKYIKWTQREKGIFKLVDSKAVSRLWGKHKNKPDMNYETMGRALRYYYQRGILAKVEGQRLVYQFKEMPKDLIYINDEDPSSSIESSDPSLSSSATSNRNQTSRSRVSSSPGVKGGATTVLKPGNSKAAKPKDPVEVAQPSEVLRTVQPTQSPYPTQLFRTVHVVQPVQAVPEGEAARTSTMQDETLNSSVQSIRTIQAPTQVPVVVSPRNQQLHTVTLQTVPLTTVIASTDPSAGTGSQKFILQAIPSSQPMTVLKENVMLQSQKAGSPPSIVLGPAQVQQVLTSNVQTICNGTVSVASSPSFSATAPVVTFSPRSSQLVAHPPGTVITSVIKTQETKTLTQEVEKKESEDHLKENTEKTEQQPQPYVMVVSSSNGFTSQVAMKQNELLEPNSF
Chain of SPIB (Q01892 whole entry): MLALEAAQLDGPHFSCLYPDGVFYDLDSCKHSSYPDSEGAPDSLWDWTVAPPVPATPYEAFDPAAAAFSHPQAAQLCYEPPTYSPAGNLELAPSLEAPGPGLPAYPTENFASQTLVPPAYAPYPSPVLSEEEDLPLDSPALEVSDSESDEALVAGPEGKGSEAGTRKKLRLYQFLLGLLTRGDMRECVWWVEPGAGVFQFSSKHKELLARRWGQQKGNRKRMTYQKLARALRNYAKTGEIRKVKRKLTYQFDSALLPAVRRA
Chain of ELF4 (Q99607 whole entry): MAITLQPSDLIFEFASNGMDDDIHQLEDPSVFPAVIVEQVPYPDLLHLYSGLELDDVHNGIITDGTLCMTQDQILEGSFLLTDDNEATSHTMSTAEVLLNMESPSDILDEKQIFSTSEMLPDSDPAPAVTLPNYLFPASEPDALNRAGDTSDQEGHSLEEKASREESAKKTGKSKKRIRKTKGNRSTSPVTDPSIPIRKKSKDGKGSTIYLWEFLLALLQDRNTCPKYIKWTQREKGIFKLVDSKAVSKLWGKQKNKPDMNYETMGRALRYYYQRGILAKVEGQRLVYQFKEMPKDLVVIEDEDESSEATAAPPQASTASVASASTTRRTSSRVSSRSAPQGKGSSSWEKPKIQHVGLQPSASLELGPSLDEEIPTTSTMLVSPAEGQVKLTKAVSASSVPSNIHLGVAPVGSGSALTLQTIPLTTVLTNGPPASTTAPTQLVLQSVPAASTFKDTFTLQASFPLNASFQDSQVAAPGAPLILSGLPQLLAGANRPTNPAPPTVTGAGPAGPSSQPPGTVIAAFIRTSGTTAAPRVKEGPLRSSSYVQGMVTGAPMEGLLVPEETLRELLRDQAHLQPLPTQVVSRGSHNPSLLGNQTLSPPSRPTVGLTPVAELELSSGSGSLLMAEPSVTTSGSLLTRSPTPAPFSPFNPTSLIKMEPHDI

As for ACCGGA, the binding signal was 2.87 fold enrichment (6-mer frequency, TF over GST control) with FLI1; 3.55 fold enrichment (6-mer frequency, TF over GST control) with ELK1; 2.66 fold enrichment (6-mer frequency, TF over GST control) with GABPA; 3.94 fold enrichment (6-mer frequency, TF over GST control) in the assay with ERG; 2.87 fold enrichment (6-mer frequency, TF over GST control) with ELF1; 3.2 fold enrichment (6-mer frequency, TF over GST control) with EHF. Besides, the binding signal with SPI1 is 3.17 fold enrichment (6-mer frequency, TF over GST control); in the assay with SPIB it was 3.16 fold enrichment (6-mer frequency, TF over GST control); with ELK3 it was 3.55 fold enrichment (6-mer frequency, TF over GST control); with FEV, 6.19 fold enrichment (6-mer frequency, TF over GST control); with ETV5, 3.33 fold enrichment (6-mer frequency, TF over GST control); in the assay with SPIC, 2.63 fold enrichment (6-mer frequency, TF over GST control). The binding signal in the assay with ELF4 is 2.78 fold enrichment (6-mer frequency, TF over GST control); with ELK4, 2.4 fold enrichment (6-mer frequency, TF over GST control); in the assay with ETV2, 3.02 fold enrichment (6-mer frequency, TF over GST control); in the assay with ELF3, 3.15 fold enrichment (6-mer frequency, TF over GST control); with ETV1, 3.45 fold enrichment (6-mer frequency, TF over GST control).
